Screen size: about 270,000 compounds; about 5,800 (2.1%) were called active. About 16% were inconclusive and are not listed. Calls come from the whole dose curve; as a rule, active = well fitted inhibition curve with a large enough effect; inconclusive = small, poorly fitted or top-dose-only effect; inactive = flat fitted curve, though single readings scatter. For the sample, actives were picked, then their nearest neighbours and some compounds at random.
% is set by controls: 0 for no effect and ±100 for the full control effect; potency is the fitted concentration of half-maximal effect.

This assay deals with Microtubule-associated protein tau (Homo sapiens) (UniProt P10636). Description: qHTS for Inhibitors of Tau Fibril Formation, Thioflavin T Binding. Note: nearly all actives have a fitted effect of over 55% in size. To be noted: recombinant tau K18 P301L (four-repeat tau fragment), heparin-induced fibrillization, ThT fluorescence; series mostly up to 57.4 µM; activity, negative = inhibition: at the top concentration. Summed up: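 Recombinant human tau K18 fragment […] carrying P301L, 15 uM unlabeled plus 0.24 uM Alexa 594-labeled, was fibrillized with 20 uM heparin in 100 mM sodium acetate pH 7 for 6 hr at 37 C; 30 uM ThT fluorescence read after 1 hr.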
Chain of Microtubule-associated protein tau (Homo sapiens) (P10636 561-689 P618L limits assumed): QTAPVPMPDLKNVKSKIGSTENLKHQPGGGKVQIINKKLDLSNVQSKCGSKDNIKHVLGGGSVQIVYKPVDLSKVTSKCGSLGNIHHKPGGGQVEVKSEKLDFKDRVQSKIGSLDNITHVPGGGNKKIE
Turning to `CCOc1ccc(CNC(=O)c2cc(-c3ccc(Cl)s3)nc3ccccc23)cc1`, the “activity, negative = inhibition” value is 4.88% (inactive).

For `Cc1cc(C)c(NC(=O)CSc2nc3nccnc3c(=O)n2CCc2c[nH]c3ccccc23)c(C)c1`, the “activity, negative = inhibition” value is -9.71% (inactive).

Regarding `Oc1ccccc1N1CCN(C(=S)NCc2ccccc2)CC1`, the “activity, negative = inhibition” value is -17.4% (inactive).

Take `CC(C)(C)c1ccc(C(=O)Nc2ccc3c(c2)CCCN3C(=O)c2cccs2)cc1`: the “activity, negative = inhibition” value was -12.8% (inactive).

As for `Cc1cccc(Oc2c([N+](=O)[O-])c(=O)n(C)c3ccccc23)c1`, the Potency was 14.1 µM (active).

Regarding `CCc1nnc(NC(=O)c2cccc(S(=O)(=O)N(C)c3ccc(OC)cc3)c2)s1`, the “activity, negative = inhibition” value is -6.54% (inactive).

For the molecule `CC(=O)c1cc(C#N)c(SCC(=O)Nc2nccs2)nc1C`, the Potency was 7.08 µM (active).

Consider `CCc1ccccc1NC(=O)Cn1c(=O)n(CC2CCC(C(=O)NCCc3ccccc3)CC2)c(=O)c2ccccc21` (stereo unspecified), for which the “activity, negative = inhibition” value was -5.1% (inactive).

For `Cc1ccc(Cn2c(=O)n(Cc3nc(-c4ccccc4)no3)c(=O)c3cc4c(cc32)OCO4)cc1`, the “activity, negative = inhibition” value is -8.07% (inactive).

Turning to `COc1ccc(/C=C2/SC(=O)N(CCCCCC(=O)Nc3ccccc3C(=O)O)C2=S)cc1`, the Potency is 11.2 µM (active).

As to `COc1ccc(-c2cc(C(=O)NCc3cc(OC)c(OC)c(OC)c3)[nH]n2)cc1`, the “activity, negative = inhibition” value is -1.22% (inactive).

Turning to `CCC(C)(C)NC(=O)C1c2ccccc2Oc2ccccc21`, the “activity, negative = inhibition” value was -0.856% (inactive).

`NS(=O)(=O)c1ccc(NC(=O)COC(=O)c2c3c(nc4ccccc24)/C(=C\c2ccc4c(c2)OCO4)CCC3)cc1`: the “activity, negative = inhibition” value was -5.39% (inactive).

With `CCc1cnc2c(c1SCC(=O)N1CCC(C)CC1)c(=O)n(C)c(=O)n2C`, the “activity, negative = inhibition” value was -7.64% (inactive).

Regarding `COC(=O)N/N=C/c1ccc(-c2ccc(Cl)c(Cl)c2)o1`, the “activity, negative = inhibition” value is 10.7% (inactive).

Take `Cc1nn(-c2ccc(N3CCCCC3)nn2)c(C)c1CCC(=O)NCc1ccccc1F`: the “activity, negative = inhibition” value is -4.06% (inactive).

Consider `O=C(Cc1ccc(Br)cc1)N1CCN(c2ccccn2)CC1`, for which the “activity, negative = inhibition” value is 3.26% (inactive).

On to `COc1cc(OC)c(NC(=O)c2nc(-c3ccncc3)no2)cc1Cl`, for which the “activity, negative = inhibition” value is 15.5% (inactive).

On to `Cc1ccc(N=C2NC(=O)/C(=C/C=C/c3ccco3)S2)cc1C`, for which the Potency is 4.47 µM (active).

Turning to `CCOC(=O)CCCNC(=O)COC(=O)/C=C/c1ccc2c(c1)OCO2`, the “activity, negative = inhibition” value is 4.19% (inactive).

As for `O=C(NCc1ccccc1Cl)C1CCN(c2ncnc3c2nc2n3CCCCC2)CC1`, the “activity, negative = inhibition” value was -13.8% (inactive).

With `Cc1ccccc1C(CC(=O)c1cccs1)C(C#N)C#N` (stereo unspecified), the Potency is 25.1 µM (active).

Regarding `Cc1ccc(-c2csc(NC(=O)c3cccs3)n2)cc1`, the “activity, negative = inhibition” value was -12.4% (inactive).

Take `O=C(O)c1ccc2c(c1)C(=O)N(NC(=O)c1ccc(O)cc1)C2=O`: the “activity, negative = inhibition” value is -6.31% (inactive).

`CCc1ccc(-c2cc(C(=O)NCc3ccco3)c3ccccc3n2)s1`: the Potency is 25.1 µM (active).

For `O=c1[nH]n2c(=O)c3c([nH]c2c1N=Nc1ccccc1)CCC3`, the Potency is 3.16 µM (active).

In the case of `COCCN(CCOC)C(=S)Nc1ccccc1Cl`, the “activity, negative = inhibition” value is 1.33% (inactive).

In the case of `COc1ccc(N2CCN(C(=O)CSc3nc4cc(OC)c(OC)cc4cc3C#N)CC2)cc1`, the “activity, negative = inhibition” value is -10.6% (inactive).

`CC(=O)c1ccc(NC(=O)CSc2c(C(C)C)cnc3c2c(=O)n(C)c(=O)n3C)cc1`: the “activity, negative = inhibition” value was -3.43% (inactive).

As for `Cc1nc2ccccc2nc(=O)c1NNc1ccc([N+](=O)[O-])cc1`, the Potency was 11.2 µM (active).

Regarding `Cn1nnnc1SCCCNCc1cccc(OCc2ccc(Cl)cc2)c1`, the “activity, negative = inhibition” value is -14.2% (inactive).

Turning to `COc1ccc(Cn2c(=O)cc(C)[nH]c2=S)cc1`, the “activity, negative = inhibition” value is -15.3% (inactive).

Consider `COc1ccc(NC(=O)CCNS(=O)(=O)c2ccc3c(c2)CCCC(=O)N3)cc1Cl`, for which the “activity, negative = inhibition” value was -6.94% (inactive).

With `O=C(Nc1cccc2ncccc12)C(Cl)(Cl)Cl`, the “activity, negative = inhibition” value was 8.69% (inactive).

Consider `CCOc1cc(C2C(C(=O)OC)=C(C)NC3=C2C(=O)c2ccccc23)ccc1O` (stereo unspecified), for which the Potency was 14.1 µM (active).

`COc1ccc(/C=C/C(=O)c2cc(Br)ccc(=O)c2O)cc1`: the Potency was 4.47 µM (active).

For `O=c1[nH]c2c(c(=O)n1Cc1ccccc1)CCC2`, the “activity, negative = inhibition” value is -1.52% (inactive).

Consider `Cc1cc(NC(=O)c2ccc(-c3ccc(Cl)cc3)o2)cc(-c2nc3ncccc3o2)c1O`, for which the “activity, negative = inhibition” value was -20% (inactive).

Consider `CCOc1cc(C2C(C(=O)Nc3ccc(OC)cc3)=C(C)Nc3nc(SC)nn32)ccc1O` (stereo unspecified), for which the “activity, negative = inhibition” value was -15.4% (inactive).

With `CCOC(=O)c1sc(NC(=O)COc2ncnc3ccccc23)c(C(=O)OCC)c1C`, the “activity, negative = inhibition” value was 13.3% (inactive).

For `Cc1ccc2oc3c(c(=O)c2c1)C(c1ccc([N+](=O)[O-])cc1)N(CCCN1CCOCC1)C3=O` (stereo unspecified), the “activity, negative = inhibition” value was -4.43% (inactive).

With `CCOc1ccc(OCC)c(NC(=O)c2cc(C)nc3c2c(C)nn3-c2cccc(Cl)c2C)c1`, the “activity, negative = inhibition” value was -9.07% (inactive).

With `Cc1noc(/C=C/N(C)C)c1S(=O)(=O)N1CCCC(C(=O)Nc2cccc(F)c2)C1` (stereo unspecified), the “activity, negative = inhibition” value was -18.5% (inactive).

Consider `COC(=O)Cc1[nH]n(-c2nc3ccccc3s2)c(=O)c1C(C)=Nc1ccc(OC)cc1`, for which the “activity, negative = inhibition” value is 12% (inactive).

For the molecule `CCc1ccc(S(=O)(=O)n2ccnc2)cc1`, the “activity, negative = inhibition” value was 13% (inactive).

On to `CCN(CC)c1cc(NC2CCCCC2)c2c3c(onc13)-c1ccccc1C2=O`, for which the Potency is 11.2 µM (active).

Consider `Cc1ccc2nc(COc3cccc(NC(=O)c4cccc(Cl)c4)c3)cc(=O)n2c1`, for which the “activity, negative = inhibition” value was -0.872% (inactive).

In the case of `CCc1ccccc1NC(=O)CSc1nnc(-c2ccccc2)c(-c2ccccc2)n1`, the “activity, negative = inhibition” value was -10.8% (inactive).

Consider `Cc1ccc(NC(=O)C(=O)NCC(c2cccnc2)N2CCOCC2)cc1` (stereo unspecified), for which the “activity, negative = inhibition” value was -11.6% (inactive).

On to `COc1ccc(OC)c(NC(=O)CSC2=Nc3ccccc3C3=NC(CC(=O)NCCc4ccccc4)C(=O)N23)c1` (stereo unspecified), for which the “activity, negative = inhibition” value was -3.76% (inactive).

As to `COc1ccc(CNC(=O)c2cc3c(s2)-c2ccccc2OC3)cc1`, the “activity, negative = inhibition” value is -9.54% (inactive).

(Values after PubChem BioAssay AID1460 (National Center for Advancing Translational Sciences (NCATS), 2008).)
